Screening data from PubChem BioAssay.
FBPA Giardia inh: inhibitors of Giardia lamblia fructose-1,6-bisphosphate aldolase | A8B2U2 | purified Giardia FBPA | Potency, µM (doses to about 59.6 µM), most hits filed as inhibitors | hit rate 0.71% among 290,000 | AID 2451; further: nearly all actives have a fitted effect of over 55% in size
Target sequence (A8B2U2 whole entry, looked up): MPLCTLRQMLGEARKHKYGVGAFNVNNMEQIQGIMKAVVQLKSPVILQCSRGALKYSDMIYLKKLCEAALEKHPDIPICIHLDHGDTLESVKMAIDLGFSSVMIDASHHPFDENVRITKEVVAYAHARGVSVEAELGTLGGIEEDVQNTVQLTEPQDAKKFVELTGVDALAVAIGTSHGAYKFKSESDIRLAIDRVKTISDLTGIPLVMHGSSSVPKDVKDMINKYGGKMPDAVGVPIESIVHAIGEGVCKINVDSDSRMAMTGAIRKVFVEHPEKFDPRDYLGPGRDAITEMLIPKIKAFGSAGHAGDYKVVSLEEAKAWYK
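Giardia FBPA (40 nM reagent) was preincubated 10 min at RT with compound (up to 57.5 uM final), then substrate plus GAPDH/TPI/NAD/arsenate coupling system with diaphorase/resazurin was added; resorufin fluorescence (525/598 nm) was read after 20 min.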
LASV entry inh: blocks Lassa virus binding to or entry into cells. AID 540256. Lassa virus pseudotype entry inhibition, cell reporter. hit rate 1.2% among 300,000. Potency, µM (doses to about 37.9 µM), hits mostly inhibitors; calls by dose curve; tested in HEK293 cells; further: nearly all actives have a fitted effect of over 50% in size
HCMV inh: blocks human cytomegalovirus replication; AID 1259415; activity change, negative = inhibition, % at 57.5 µM; HFF cells, HCMV-luciferase reporter, 72 h; hits give low values; hit rate 4.5% among 410,000; in the data active means activity change below about -60%; inconclusive means no clear call, values can overlap the other calls; inactive means above about -39%
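After 16 h attachment at 37C, HFF cells received test compound and HCMV-luciferase (1 PFU/cell); reporter luminescence read 72 h later, data normalized against buffer-only and known inhibitor Salinomycin.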
FMDV inh: foot and mouth disease virus antiviral activity. Potency, µM (series often up to 57.9 µM), most hits filed as inhibitors. FMDV antiviral cell-based qHTS. AID 1159524. hit rate 1.2% among 410,000; calls by dose curve; tested in HEK293T cells; further: read-out not given here; nearly all actives have a fitted effect of over 45% in size
Marburg entry inh: blocks Marburg virus binding to or entry into cells; Marburg virus pseudotyped entry inhibition, cell reporter; Potency, µM (highest dose often 37.8 µM), most hits filed as inhibitors; hit rate 1.8% among 300,000; AID 540276; calls by dose curve; tested in HEK293 cells
HCV inh: blocks hepatitis C virus; hit rate 3.4% among 340,000; Potency, µM (top dose mostly 41.8 µM), most hits filed as inhibitors; Huh7.5.1 HCVcc-Cre infection, luciferase reporter, 44 h
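HCVcc-Cre virus at an moi near 0.5 was added right after compound to cells cultured 4 h from seeding (1,000 cells/well). Luciferase activity was determined 44 h later, 15 min after substrate addition at RT.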
Numbers stand for hits; . = inactive; ? = inconclusive; / = no result given; [ ] = dose if it differs, or a comment. This is a sample that favours compounds with a hit; in the whole collection about 8.3% have one here. Unless noted, the call rests on the fitted dose curve; in most records, active means well fitted curve in the direction sought with a large enough effect; inconclusive means small, poorly fitted or top-dose-only effect, or another doubt; inactive means no such curve, though single readings can be large; an effect the other way counts as inactive or inconclusive.

SMILES	FBPA Giardia inh	LASV entry inh	HCMV inh	FMDV inh	Marburg entry inh	HCV inh
COc1ccccc1N(C)S(=O)(=O)c1ccc(C(=O)NC(C)(C)C)cc1	.	?	.	.	?	.
Cc1cc2c(c(=O)o1)[C@H](Cc1ccccc1)C(C#N)=C(N)O2	/	/	/	/	.	/
COc1ccc(-c2nnc(SCc3cc(=O)c4cc(C)cc(C)c4[nH]3)n2C)cc1	/	.	-66	16µM	/	/
Cc1ccc(-c2cc(-c3ccccc3O)nc(N/N=C/c3cccnc3)n2)cc1	.	.	?	/	.	0.562µM
C=C1C=CS(=O)(=O)N(Cc2ccccc2)C1	.	/	/	/	/	/
COc1ccc(-n2c(C)c(C(C)=O)c(C(C)=O)c2C)cc1OC	.	.	.	.	.	.
CC(=O)c1cccc(NC(=O)C(CC(C)C)NS(=O)(=O)c2ccc3c(c2)CCN3C(C)=O)c1 (centres undefined)	/	.	.	.	.	/
COc1ccc(C2=C(Nc3ccc(Br)c(C)c3)c3ccccc3C2=O)cc1	/	.	.	28µM	.	/
CC(=O)OC[C@H]1O[C@H](C/C=N/OCC[C@@H]2C=C[C@H](OC(C)=O)[C@@H](COC(C)=O)O2)C=C[C@@H]1OC(C)=O	/	/	/	/	.	/
CC(=O)N[C@H](Cc1c[nH]c2ccccc12)C(N)=O	.	/	/	.	/	/
COc1cc(C2CC(=O)c3cnc(N4CCN(Cc5ccccc5)CC4)nc3C2)cc(OC)c1OC (centres undefined)	.	23µM	.	16µM	?	?
CC(C)CN1CC2(CCN(C(=O)c3csnn3)CC2)C1	.	/	/	.	/	/
Cc1ccc(C)c(N2CCN(CCCNC(=O)c3ccc4nc(CCc5ccccc5)oc4c3)CC2)c1	/	?	.	.	/	/
CN(C)C(=S)NC1CCS(=O)(=O)C1 (centres undefined)	.	.	.	.	.	.
Cc1ccc(C(=O)CN2C(=O)c3ccccc3S2(=O)=O)cc1	.	?	-88	14µM	?	.
NC(=O)c1nn(-c2cccc(Cl)c2)c(=O)cc1O	.	.	.	.	?	.
CCOc1ccc(OCC)c(Nc2nc3ccc(Cl)cc3n3cnnc23)c1	/	.	.	.	?	/
CCN1CCN(C2=C(NS(=O)(=O)c3ccc(Br)cc3)C(=O)c3ccccc3C2=O)CC1	/	/	-112	.	/	?
CCn1c(Oc2ccccc2)nc2c1c(=O)n(C)c(=O)n2C	.	.	-60	.	.	.
CCOc1ccc(N2CC(O)(c3cccs3)[N+]3=C2CCCC3)cc1 (centres undefined)	.	.	.	.	5.6µM	.
COc1cc2ccc(=O)oc2c(O)c1O	25µM	/	.	.	/	.
Cc1ccccc1NCC(=O)N=Nc1c(O)[nH]c2ccc([N+](=O)[O-])cc12	.	/	-83	.	/	.
CC(C)[C@@H](OCc1ccccc1)[C@H](C)/C=N\OC[C@@H](O)[C@@H]1O[C@@H]2OC(C)(C)O[C@@H]2[C@H]1O	.[12.9 µM]	/	/	/	.	/
CCCCNc1nc(Oc2ccc(=O)n(-c3ccccc3)n2)nc(N(CC)CC)n1	/	?	.	.	.	/
COc1cc(/C(C)=N/NC(=O)Cc2c(C)[nH][nH]c2=O)ccc1O	.	.	-67	.	.	.
CCOCCOC(=O)c1[nH]c2c(c1C)C(=O)CC(c1ccccc1)C2 (centres undefined)	.	?	-71	.	?	?
CCOc1cc2[nH]c(=O)n(CCCCC(=O)N3CCN(c4cccc(Cl)c4)CC3)c(=O)c2cc1OCC	/	?	.	25µM	/	/
Cn1nc(C(F)(F)F)c2cc(C(=O)Nc3ccc(F)cc3)sc21	.	.	.	.	.	?
O=C(Nc1ccc(F)cc1)c1cccn1-c1nnc(N2CCCCC2)s1	/	.	.	.	/	/
COc1ccccc1N1CCN(c2nc(CNC(=O)C3CCOC(C)(C)C3)nc3ccccc23)CC1 (centres undefined)	/	/	/	.	/	/
